Source: the supplement of paper PMC10849652
About 7,900 targets were measured; listed, in parts, are those with a hit and a random draw of the rest. About 0.6% of all pairs of compound and target were hits.

compound: CCCS(=O)(=O)Nc1ccc(F)c(C(=O)c2c[nH]c3ncc(Cl)cc23)c1F; test: log2 fold change, soluble protein after heating vs DMSO (PISA); higher = thermal stabilisation; K562 cells, 10 uM, 30 min; active = over 0.2 and 3.5 SD of the protein, either way, in both replicates (recomputed)
Procedure, shortened: (§1)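 K562 cells (2×10^6 cells/mL) were treated with 10 μM compound for 30 min, and aliquots were heated for 3 min over 48°C-58°C. Pooled aliquots were extracted in PBS with 0.5% NP-40 at 4°C, and the supernatant after 21,000xg for 90 min was measured by TMTpro 16plex LC-MS/MS with channel sums equalised. Reported thermal stability, relative to control samples and from duplicates, is a log2 fold change.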

Chain of UniProt Q2TAC2 (Q2TAC2 whole entry, looked up): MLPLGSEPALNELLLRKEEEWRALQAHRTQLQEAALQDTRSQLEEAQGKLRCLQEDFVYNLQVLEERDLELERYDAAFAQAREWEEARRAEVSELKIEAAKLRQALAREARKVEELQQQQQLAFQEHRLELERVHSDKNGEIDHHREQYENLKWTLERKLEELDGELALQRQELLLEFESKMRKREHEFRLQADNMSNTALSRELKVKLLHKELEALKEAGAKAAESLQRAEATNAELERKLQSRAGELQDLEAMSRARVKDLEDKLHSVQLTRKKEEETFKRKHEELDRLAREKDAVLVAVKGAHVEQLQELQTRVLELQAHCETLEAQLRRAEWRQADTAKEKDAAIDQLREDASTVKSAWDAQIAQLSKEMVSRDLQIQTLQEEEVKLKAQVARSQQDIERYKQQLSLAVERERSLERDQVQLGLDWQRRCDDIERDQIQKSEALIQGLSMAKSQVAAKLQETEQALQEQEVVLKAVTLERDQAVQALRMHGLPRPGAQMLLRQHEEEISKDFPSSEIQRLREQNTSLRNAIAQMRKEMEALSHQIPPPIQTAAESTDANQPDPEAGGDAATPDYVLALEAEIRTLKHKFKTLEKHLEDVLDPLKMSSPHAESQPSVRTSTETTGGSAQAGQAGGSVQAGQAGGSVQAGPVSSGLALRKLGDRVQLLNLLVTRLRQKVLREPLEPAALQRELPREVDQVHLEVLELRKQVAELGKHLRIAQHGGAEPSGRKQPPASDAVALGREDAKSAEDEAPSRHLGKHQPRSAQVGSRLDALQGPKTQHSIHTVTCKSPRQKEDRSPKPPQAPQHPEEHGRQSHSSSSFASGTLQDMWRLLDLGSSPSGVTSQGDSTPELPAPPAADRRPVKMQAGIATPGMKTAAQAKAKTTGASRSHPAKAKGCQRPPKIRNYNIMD
Chain of UniProt Q9P031 (Q9P031 whole entry, looked up): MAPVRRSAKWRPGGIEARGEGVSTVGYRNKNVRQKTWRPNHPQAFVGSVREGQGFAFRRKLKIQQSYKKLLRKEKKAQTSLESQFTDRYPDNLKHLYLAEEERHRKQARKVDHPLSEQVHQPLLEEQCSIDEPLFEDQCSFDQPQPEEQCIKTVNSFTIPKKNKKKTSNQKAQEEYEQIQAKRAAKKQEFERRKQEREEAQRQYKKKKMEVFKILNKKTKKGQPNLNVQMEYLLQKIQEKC
Chain of UniProt Q96LT7 (Q96LT7 whole entry, looked up): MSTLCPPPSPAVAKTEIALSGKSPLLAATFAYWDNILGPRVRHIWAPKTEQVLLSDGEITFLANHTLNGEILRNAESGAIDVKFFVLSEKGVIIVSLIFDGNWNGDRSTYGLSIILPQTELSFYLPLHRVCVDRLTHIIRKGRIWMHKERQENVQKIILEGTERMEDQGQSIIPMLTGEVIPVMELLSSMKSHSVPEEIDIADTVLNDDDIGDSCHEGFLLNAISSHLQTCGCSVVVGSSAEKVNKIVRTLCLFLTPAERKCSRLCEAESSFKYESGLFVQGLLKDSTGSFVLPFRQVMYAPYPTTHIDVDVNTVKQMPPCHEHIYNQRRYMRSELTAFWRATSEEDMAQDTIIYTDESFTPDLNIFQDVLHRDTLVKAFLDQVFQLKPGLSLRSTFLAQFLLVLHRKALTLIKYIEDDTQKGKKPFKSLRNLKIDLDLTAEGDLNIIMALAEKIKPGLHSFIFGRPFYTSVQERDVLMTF
Chain of UniProt P83916 (P83916 whole entry, looked up): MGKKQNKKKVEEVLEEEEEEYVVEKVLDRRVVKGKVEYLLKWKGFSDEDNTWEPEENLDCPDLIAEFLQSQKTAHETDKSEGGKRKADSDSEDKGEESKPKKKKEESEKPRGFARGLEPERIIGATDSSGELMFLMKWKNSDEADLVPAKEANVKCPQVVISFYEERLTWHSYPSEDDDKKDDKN
Chain of UniProt Q8N1A6 (Q8N1A6 whole entry, looked up): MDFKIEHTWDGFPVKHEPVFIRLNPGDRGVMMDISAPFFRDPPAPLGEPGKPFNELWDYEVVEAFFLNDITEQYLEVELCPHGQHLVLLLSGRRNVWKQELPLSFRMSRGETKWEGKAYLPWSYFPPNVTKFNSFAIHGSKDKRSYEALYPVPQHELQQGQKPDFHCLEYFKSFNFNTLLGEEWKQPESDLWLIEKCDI
Chain of UniProt P86791 (P86791 whole entry, looked up): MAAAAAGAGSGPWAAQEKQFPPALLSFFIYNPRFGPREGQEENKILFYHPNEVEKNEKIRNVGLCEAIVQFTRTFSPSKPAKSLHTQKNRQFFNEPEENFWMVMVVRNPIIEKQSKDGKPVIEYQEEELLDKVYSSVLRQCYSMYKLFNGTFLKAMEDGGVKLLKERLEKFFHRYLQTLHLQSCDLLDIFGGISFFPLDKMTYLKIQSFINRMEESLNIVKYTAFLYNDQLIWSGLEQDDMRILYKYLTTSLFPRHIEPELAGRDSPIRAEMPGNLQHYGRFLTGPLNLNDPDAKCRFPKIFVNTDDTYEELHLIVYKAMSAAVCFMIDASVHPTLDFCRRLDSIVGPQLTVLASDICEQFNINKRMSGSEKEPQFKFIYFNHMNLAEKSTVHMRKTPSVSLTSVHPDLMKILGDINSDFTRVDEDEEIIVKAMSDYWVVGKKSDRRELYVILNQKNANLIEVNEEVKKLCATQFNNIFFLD
Chain of UniProt Q86X83 (Q86X83 whole entry, looked up): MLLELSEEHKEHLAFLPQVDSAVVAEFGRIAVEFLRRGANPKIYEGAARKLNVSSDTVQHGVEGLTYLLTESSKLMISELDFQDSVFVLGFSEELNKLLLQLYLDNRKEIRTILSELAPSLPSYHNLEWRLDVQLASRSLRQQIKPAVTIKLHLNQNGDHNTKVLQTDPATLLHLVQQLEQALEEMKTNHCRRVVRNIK
Chain of UniProt Q9NRR8 (Q9NRR8 whole entry, looked up): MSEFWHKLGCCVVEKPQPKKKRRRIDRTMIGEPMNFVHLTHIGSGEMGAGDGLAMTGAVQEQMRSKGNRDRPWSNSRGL
Chain of UniProt Q5T5Y3 (Q5T5Y3 whole entry, looked up): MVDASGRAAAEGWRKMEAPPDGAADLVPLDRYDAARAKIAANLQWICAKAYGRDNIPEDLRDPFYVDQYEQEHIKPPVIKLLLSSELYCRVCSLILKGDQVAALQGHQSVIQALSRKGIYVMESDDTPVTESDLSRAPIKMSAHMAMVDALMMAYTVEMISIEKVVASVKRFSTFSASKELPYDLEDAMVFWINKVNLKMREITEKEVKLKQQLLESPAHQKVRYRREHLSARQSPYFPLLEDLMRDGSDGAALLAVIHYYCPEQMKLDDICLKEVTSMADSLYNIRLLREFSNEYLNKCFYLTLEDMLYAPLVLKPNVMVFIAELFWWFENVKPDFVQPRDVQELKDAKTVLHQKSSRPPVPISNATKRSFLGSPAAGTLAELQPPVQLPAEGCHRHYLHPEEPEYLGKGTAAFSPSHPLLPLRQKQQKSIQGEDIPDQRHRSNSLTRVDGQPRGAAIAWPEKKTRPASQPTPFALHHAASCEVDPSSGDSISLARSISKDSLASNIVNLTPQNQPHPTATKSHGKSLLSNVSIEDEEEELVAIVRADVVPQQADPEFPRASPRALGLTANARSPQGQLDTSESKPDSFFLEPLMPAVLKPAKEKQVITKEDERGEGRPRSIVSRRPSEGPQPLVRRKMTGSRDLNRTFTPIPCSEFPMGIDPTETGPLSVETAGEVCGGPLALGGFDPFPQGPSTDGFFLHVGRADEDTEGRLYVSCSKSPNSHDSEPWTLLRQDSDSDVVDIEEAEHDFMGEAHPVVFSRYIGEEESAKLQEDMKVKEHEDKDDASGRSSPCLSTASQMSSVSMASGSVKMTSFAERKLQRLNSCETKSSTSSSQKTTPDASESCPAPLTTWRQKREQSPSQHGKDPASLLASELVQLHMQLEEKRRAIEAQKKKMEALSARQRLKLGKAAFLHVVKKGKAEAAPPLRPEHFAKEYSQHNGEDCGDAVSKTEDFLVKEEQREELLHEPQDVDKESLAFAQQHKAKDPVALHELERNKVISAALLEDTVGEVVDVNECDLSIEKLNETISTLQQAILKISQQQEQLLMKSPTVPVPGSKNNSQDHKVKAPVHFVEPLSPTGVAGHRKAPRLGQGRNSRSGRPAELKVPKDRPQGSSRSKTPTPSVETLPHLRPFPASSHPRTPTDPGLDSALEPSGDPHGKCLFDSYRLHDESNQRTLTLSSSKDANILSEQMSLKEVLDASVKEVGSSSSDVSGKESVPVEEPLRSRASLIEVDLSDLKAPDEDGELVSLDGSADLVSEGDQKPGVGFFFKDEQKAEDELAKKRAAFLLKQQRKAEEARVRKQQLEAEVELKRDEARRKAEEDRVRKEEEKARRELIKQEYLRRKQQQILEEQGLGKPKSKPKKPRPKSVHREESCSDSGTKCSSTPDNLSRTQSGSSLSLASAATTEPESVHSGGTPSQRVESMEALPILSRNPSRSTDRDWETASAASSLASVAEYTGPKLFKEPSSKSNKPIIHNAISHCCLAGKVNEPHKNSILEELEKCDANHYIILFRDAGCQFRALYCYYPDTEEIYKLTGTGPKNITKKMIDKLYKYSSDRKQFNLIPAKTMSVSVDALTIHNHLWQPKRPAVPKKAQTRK
Chain of UniProt P08174 (P08174 whole entry, looked up): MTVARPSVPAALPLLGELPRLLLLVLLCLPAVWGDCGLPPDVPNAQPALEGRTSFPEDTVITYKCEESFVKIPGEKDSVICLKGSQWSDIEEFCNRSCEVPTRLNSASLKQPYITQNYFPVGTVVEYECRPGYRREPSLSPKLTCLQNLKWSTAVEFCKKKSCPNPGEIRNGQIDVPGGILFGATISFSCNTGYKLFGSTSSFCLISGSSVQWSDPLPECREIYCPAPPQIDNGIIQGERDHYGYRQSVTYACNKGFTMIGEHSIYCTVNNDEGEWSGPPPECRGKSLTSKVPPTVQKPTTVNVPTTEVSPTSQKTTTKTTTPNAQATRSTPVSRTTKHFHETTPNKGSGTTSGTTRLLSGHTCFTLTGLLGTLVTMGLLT
Chain of UniProt P45973 (P45973 whole entry, looked up): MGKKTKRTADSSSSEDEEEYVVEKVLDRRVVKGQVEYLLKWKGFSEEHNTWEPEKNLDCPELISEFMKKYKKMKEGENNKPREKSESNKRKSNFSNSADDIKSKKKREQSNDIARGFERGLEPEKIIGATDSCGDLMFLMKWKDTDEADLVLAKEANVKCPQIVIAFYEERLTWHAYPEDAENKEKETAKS

log2 fold change, inactive:
CERT isoform 3 (UniProt Q9Y5P4) 0.061
CCDC57 (UniProt Q2TAC2) 0.013
CRKL (UniProt P46109) -0.009
CBX1 (UniProt P83916) 0.057
CBX5 (UniProt P45973) 0.085
CRLF3 (UniProt Q8IUI8) 0.044
CASC3 (UniProt O15234) -0.061
CD55 isoform 7 (UniProt P08174) -0.053
CALCOCO2 isoform 4 (UniProt Q13137) -0.037
CETN3 (UniProt O15182) -0.164
CHAC2 (UniProt Q8WUX2) 0.031
CPSF7 isoform 3 (UniProt Q8N684) 0.007
CNTN4 (UniProt Q8IWV2) 0.058
CD63 (UniProt P08962) -0.007
CCDC59 (UniProt Q9P031) 0.008
CBR1 (UniProt P16152) 0.074
CHP1 (UniProt Q99653) -0.042
CLINT1 isoform 3 (UniProt Q14677) -0.073
COMMD2 (UniProt Q86X83) 0.159
C9orf72 (UniProt Q96LT7) -0.038
CLUH (UniProt O75153) -0.03
CERS2 (UniProt Q96G23) 0.101
CKB (UniProt P12277) 0.015
CHCHD1 (UniProt Q96BP2) 0.024
CDK5RAP3 isoform 4 (UniProt Q96JB5) 0.077
CAD (UniProt P27708) -0.018
CSTF3 (UniProt Q12996) -0.008
CSNK2B (UniProt P67870) 0.016
CCZ1 (UniProt P86791) 0.011
CDC42SE1 (UniProt Q9NRR8) 0.051
COPS3 (UniProt Q9UNS2) 0.011
C4orf33 (UniProt Q8N1A6) -0.082
CTBS (UniProt Q01459) -0.017
CALB1 (UniProt P05937) 0.019
CAMKK2 (UniProt Q96RR4) -0.043
CAMSAP1 isoform 3 (UniProt Q5T5Y3) 0.042

compound: CCCc1cc(C)[nH]c(=O)c1CNC(=O)c1cc(-c2ccnc(N3CCN(C)CC3)c2)cc2c1cnn2C(C)C; test: as above
Procedure, shortened: as §1

log2 fold change, inactive:
CERT isoform 3 (UniProt Q9Y5P4) 0.02
CCDC57 (UniProt Q2TAC2) -0.047
CRKL (UniProt P46109) -0.024
CBX1 (UniProt P83916) -0.011
CBX5 (UniProt P45973) -0.051
CRLF3 (UniProt Q8IUI8) 0.025
CASC3 (UniProt O15234) -0.065
CD55 isoform 7 (UniProt P08174) 0.088
CALCOCO2 isoform 4 (UniProt Q13137) -0.052
CETN3 (UniProt O15182) -0.116
CHAC2 (UniProt Q8WUX2) -0.08
CPSF7 isoform 3 (UniProt Q8N684) -0.016
CNTN4 (UniProt Q8IWV2) 0.364
CD63 (UniProt P08962) -0.125
CCDC59 (UniProt Q9P031) 0.113
CBR1 (UniProt P16152) 0.051
CHP1 (UniProt Q99653) 0.008
CLINT1 isoform 3 (UniProt Q14677) -0.019
COMMD2 (UniProt Q86X83) 0.019
C9orf72 (UniProt Q96LT7) 0.007
CLUH (UniProt O75153) 0.049
CERS2 (UniProt Q96G23) -0.013
CKB (UniProt P12277) -0.016
CHCHD1 (UniProt Q96BP2) -0.747
CDK5RAP3 isoform 4 (UniProt Q96JB5) -0.015
CAD (UniProt P27708) -0.078
CSTF3 (UniProt Q12996) -0.029
CSNK2B (UniProt P67870) -0.034
CCZ1 (UniProt P86791) -0.029
CDC42SE1 (UniProt Q9NRR8) -0.705
COPS3 (UniProt Q9UNS2) -0.044
C4orf33 (UniProt Q8N1A6) 0.07
CTBS (UniProt Q01459) 0.017
CALB1 (UniProt P05937) 0.011
CAMKK2 (UniProt Q96RR4) 0.277
CAMSAP1 isoform 3 (UniProt Q5T5Y3) -0.19
